Bioassay records from PubChem.
Compounds with a hit are over-represented: about 3.2% of the library has one in this group of screens.
CHT allo act = allosterically activates the human high affinity choline transporter; CHT-expressing cells, membrane potential dye, choline EC20; stronger effect = higher value; LV-AA mutant CHT in HEK293 cells; 310,000 tested, 0.49% active; B-score at 10 µM; Q9GZV3;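 active means initial fluorescence not abnormally high and integrated response B-score, plate-corrected, over 3 SD above library mean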
Target sequence (Q9GZV3 whole entry, looked up): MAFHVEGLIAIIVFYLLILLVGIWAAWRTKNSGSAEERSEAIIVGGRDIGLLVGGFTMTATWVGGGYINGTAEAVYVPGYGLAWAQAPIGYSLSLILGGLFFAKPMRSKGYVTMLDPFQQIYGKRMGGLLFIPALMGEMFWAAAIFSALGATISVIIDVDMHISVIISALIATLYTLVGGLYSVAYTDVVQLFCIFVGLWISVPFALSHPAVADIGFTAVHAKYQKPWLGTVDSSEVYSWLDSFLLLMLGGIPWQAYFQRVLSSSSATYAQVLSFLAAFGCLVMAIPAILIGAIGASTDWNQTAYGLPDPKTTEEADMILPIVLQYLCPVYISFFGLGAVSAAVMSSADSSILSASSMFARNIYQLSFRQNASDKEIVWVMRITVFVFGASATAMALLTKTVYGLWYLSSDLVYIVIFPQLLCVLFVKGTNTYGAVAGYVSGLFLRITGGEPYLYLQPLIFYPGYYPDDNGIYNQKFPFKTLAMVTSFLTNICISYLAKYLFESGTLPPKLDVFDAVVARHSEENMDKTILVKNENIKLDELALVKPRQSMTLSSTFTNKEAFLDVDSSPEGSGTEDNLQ
TMEM16A act = activates or potentiates the mouse TMEM16A chloride channel | Q8BHY3 | HEK293 TMEM16A/YFP-H148Q/I152L, iodide quench fluorescence; stronger effect = lower value | B-score at 10 µM | 340,000 tested, 0.3% active;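 active means fluorescence-ratio B-score plate-corrected deviation score at least 3 library SD below zero, with starting fluorescence score within 5 deviations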;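 further: channel opened by trigger with iodide after compound preincubation; score built on the fluorescence ratio of max minus min over baseline; more negative score means more quench and so TMEM16A activation or potentiation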
Kir21 inh = Kir2.1 (mouse) channel inhibition. P35561. HEK293-Kir2.1, FluxOR thallium flux fluorescence; stronger effect = lower value. B-score at 10 µM. 310,000 tested, 0.85% active;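 active means fluorescence ratio B-score at or below minus 3 SD of library scores, with starting-brightness B-score within 2 SD, cut at about -4.2 in these data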;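 further: channel flux triggered by added potassium and thallium sulfate stimulus; B-score of peak minus minimum fluorescence over baseline after thallium stimulus; more negative B-score means stronger Kir2.1 block with less thallium influx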
Rce1 inhib = blocks yeast Ras-converting enzyme; Q03530; yeast membranes, quenched prenylated peptide cleavage fluorescence; calls only; 290,000 tested, 0.27% active;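 active means fall in fluorescence gain of 50% or more versus controls, with final raw signal at or below 3038400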;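 further: plate controls were neutral control wells for no effect and wells lacking membranes for full effect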
CHT block = inhibits the human high affinity choline transporter; Q9GZV3; CHT-expressing cells, membrane potential dye, choline response; stronger effect = lower value; B-score at 10 µM; 310,000 tested, 0.86% active; AID 488975;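 active means B-score over 3 SD under the library average, and starting fluorescence ratio not unusually high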;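 further: choline stimulus applied at its EC90 after an EC20 pre-addition; B-score computed on integrated fluorescence ratio after choline addition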
TMEM16A inh = mouse TMEM16A channel inhibition, primary screen; Q8BHY3; HEK293 TMEM16A/YFP iodide influx fluorescence, ionomycin; normalized B-score (activity score, 25-100; higher = stronger inhibition) at 10 µM; 310,000 tested, 1.2% active;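 active means ratio plate-corrected score three or more library SD toward inhibition, starting fluorescence score within five deviations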;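 further: score derived from kinetic fluorescence span divided by baseline fluorescence per well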
TMEM16A reconf = reconfirmed blocker of mouse TMEM16A calcium-activated chloride channel. shares compounds with TMEM16A inh. HEK293 TMEM16A/YFP-H148Q, iodide quench fluorescence; ionomycin added to raise cell calcium. inhibition, % at 10 µM. 2,300 tested, 39% active. AID 652189;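 active means mean duplicate percent inhibition, scaled so buffer wells are 0 and the reference blocker 100, over three buffer SD above buffer mean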
TMEM16A Ca cntr = calcium mobilization counter-screen hit for TMEM16A inhibitor series. calcium response (% of ionomycin), % at 10 µM. 2,300 tested, 2% active. TMEM16A/YFP HEK293, Fluo4 calcium mobilization. shares compounds with TMEM16A inh;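 active means duplicate-averaged calcium signal over 20% of the ionomycin maximum, relative to buffer baseline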;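 further: each well's signal is peak minus trough fluorescence divided by its pre-addition baseline; 0% = buffer wells and 100% = ionomycin wells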
Parental YFP cnt = parental YFP-HEK293 iodide quench counter-screen activity | shares compounds with TMEM16A inh | ionomycin | YFP ratio F(max-min)/F0 at 10 µM | 2,300 tested, under 10 active | AID 652233;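 active means yellow fluorescent protein signal ratio exceeding the buffer control mean by over 5 SD of those controls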;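 further: ratio is mean of duplicate wells from kinetic YFP trace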
ClC-1 inh = rat ClC-1 inhibition, TMEM16A specificity screen | shares compounds with TMEM16A inh | CHO ClC-1-YFP, iodide influx fluorescence quench; iodide control reads 0, buffer control 100 | ratio percent, % at 10 µM | 2,300 tested, under 10 active;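 active means duplicate-mean ratio percent above the mean of iodide-only control wells, which defines zero, plus 5 of their SD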;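 further: higher percent means stronger block of ClC-1 iodide influx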
Active calls of the source: *; i = inactive; · = not tested or not shown.

SMILES	CHT allo act	TMEM16A act	Kir21 inh	Rce1 inhib	CHT block	TMEM16A inh	TMEM16A reconf	TMEM16A Ca cntr	Parental YFP cnt	ClC-1 inh
Cc1cc(C)n2nc(SCC(=O)Nc3ccc(F)c(F)c3F)nc2n1	·	i	·	·	·	·	·	·	·	·
CC(C)(CC(=O)N1CCN(c2ccc(Cl)cc2)CC1)CC1=NS(=O)(=O)c2ccccc2N1	i	i	1.9	i	i	25*	i	i	-1.1	-8
O=C(COC(=O)COc1ccc(Cl)cc1)NCCCc1ccccc1	·	i	·	·	·	·	·	·	·	·
O=C(COc1ccccc1F)Nc1cc(S(=O)(=O)Nc2cccc(Cl)c2)ccc1O	·	i	·	·	·	·	·	·	·	·
CSc1ccc(N=Nc2c(C)[nH]n(C)c2=O)cc1	i	i	-14	i	i	i	·	·	·	·
Cc1cc(C)cc(-n2c(C)cc(/C=N/NC(=O)CSc3ncccn3)c2C)c1	i	i	-2.6	i	i	25*	i	i	-0.89	3
CNCCOc1ccccc1C(C)(C)C	i	i	-0.48	i	i	i	·	·	·	·
C=CCN(C(=O)COc1ccccc1)c1nnc(-c2ccncc2)s1	i	i	-0.35	i	i	i	·	·	·	·
COc1nccnc1NS(=O)(=O)c1ccc(N)cc1	·	i	-0.48	i	·	·	·	·	·	·
CC1(C)NC(=O)N(CN2C(=O)NC(C)(C)C2=O)C1=O	i	i	-0.52	i	i	i	i	i	-1.1	2
CC1=Nc2ccccc2N=C(NC(=O)c2ccccc2)C1c1ccccc1 (configuration not stated)	i	i	-0.57	i	i	i	·	·	·	·
CCOc1cc(S(=O)(=O)NCc2ccccn2)c(C)cc1C	i	·	-4.7*	i	i	100*	i	i	-1.2	-6
CCCN(CCC)CCN1C(=O)C2C(C(=O)Nc3cccc(SC)c3)C3C=CC2(O3)C1C(=O)NC1CCCCC1 (configuration not stated)	i	i	1.4	·	i	100*	i	i	-1.1	-1
Cc1ccc(-c2cc(-c3ccc(C)o3)nc(N)c2C#N)cc1	i	i	0.79	i	i	i	·	·	·	·
CC1Cc2ccccc2N1C(=O)c1ccc(F)c(S(=O)(=O)N2CCOCC2)c1 (configuration not stated)	·	i	·	·	·	·	·	·	·	·
Cn1c(SCC(=O)c2cc(Cl)c(Cl)s2)nnc1-c1ccco1	i	i	-0.25	i	i	i	·	·	·	·
CCOC(=O)c1cnc2cc(C)nn2c1C	i	i	-0.02	i	i	i	·	·	·	·
COC(=O)c1ccc(CN2CCC(Oc3cccc(C(=O)N4CCCC4)c3)CC2)cc1	i	i	0.67	i	i	i	·	·	·	·
CCc1ccc(CNc2ccc(N3CCN(C(C)=O)CC3)cc2)cc1	i	i	-0.31	i	i	25*	i	i	-1.1	-14
CCCCC/C=C/C1=CC(=O)C[C@H](c2ccc(OC)c(OC)c2)C1	·	i	·	·	·	·	·	·	·	·
O=S(=O)(c1ccc2c(c1)OCCO2)N1CCN(c2ncnc3sccc23)CC1	i	i	1.4	i	i	25*	17%*	i	-1.1	-19
COc1ccc(C2(O)CCN(CC(=O)Nc3nc(-c4ccccc4)cs3)CC2)cc1	i	i	2.2	i	i	25*	36%*	i	-0.81	-29
COc1ncnc2c1ncn2CC1COC(C)(C)O1 (configuration not stated)	i	i	1.9	·	i	i	·	·	·	·
